This is a sample that favours compounds with a hit; in the whole collection about 2.4% have one here.
Cruzain Triton = cruzain (T. cruzi) inhibition with detergent; hit rate 0.43% among 200,000; P25779; Potency, µM, without a hit: max response, negative = inhibition, actives largely listed as inhibitors; purified cruzain, Z-FR-AMC fluorescence, 0.01% Triton;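 further: plate controls were neutral wells for no effect and buffer without enzyme for full effect; nearly all actives have a fitted effect of over 40% in size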
Target sequence (P25779 123-467 limits assumed): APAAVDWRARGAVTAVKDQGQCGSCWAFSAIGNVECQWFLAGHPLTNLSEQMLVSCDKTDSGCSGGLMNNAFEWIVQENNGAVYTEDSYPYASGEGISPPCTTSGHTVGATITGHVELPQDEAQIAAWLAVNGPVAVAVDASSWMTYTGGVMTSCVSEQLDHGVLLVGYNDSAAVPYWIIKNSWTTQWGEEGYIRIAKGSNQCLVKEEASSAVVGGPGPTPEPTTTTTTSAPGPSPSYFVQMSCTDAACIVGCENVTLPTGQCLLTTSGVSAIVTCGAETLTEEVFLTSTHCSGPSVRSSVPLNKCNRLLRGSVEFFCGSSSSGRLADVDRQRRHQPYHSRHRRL
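Compounds were screened in titration against cruzain (1.5 nM) with 0.01% Triton X-100 to counter colloidal aggregation. Activity was the AMC fluorescence increase over 60 s after adding 2 uM Z-FR-AMC at pH 5.5.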
Cruzain noTriton = blocks cruzain activity in detergent-free assay; hit rate 2.3% among 200,000; AID 1476; Potency, µM, for inactives: max response, negative = inhibition, hits mostly inhibitors; purified cruzain, Z-FR-AMC fluorescence, no detergent;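 further: plate controls were enzyme without inhibitor for no effect and buffer without enzyme for full effect; nearly all actives have a fitted effect of over 40% in size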
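Purified cruzain at 1.5 nM, pre-incubated 15 min with compound at room temperature in 100 mM sodium acetate pH 5.5, 5 mM DTT, 0.00005% Triton X-100. Reaction started with 2 uM Z-FR-AMC; AMC fluorescence increase over 60 s gives rate.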
Papain counter = counter-screen for cruzain inhibitors: papain inhibition; shares compounds with Cruzain Triton; purified papain, Z-FR-AMC fluorescence cleavage; Potency, µM, without a hit: max response, negative = inhibition, actives largely listed as inhibitors; hit rate 41% among 410;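 further: 0% = no-compound wells and -100% = no-enzyme wells; nearly all actives have a fitted effect of over 35% in size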
An asterisk follows results filed as active; ? = inconclusive; . = no result shown. The call rests on the fitted dose curve; in most records, active means well fitted curve in the direction sought with a large enough effect; inconclusive means small, poorly fitted or top-dose-only effect, or another doubt; inactive means no such curve, though single readings can be large; an effect the other way counts as inactive or inconclusive. Potency means the concentration at half of the fitted maximal effect.

SMILES | Cruzain Triton | Cruzain noTriton | Papain counter
Cc1cccc(C)c1NC(=O)CN(C)S(=O)(=O)c1ccc2c(c1)n(C)c(=O)c(=O)n2C | -2.8% | -3.7% | .
CC1(C)CC=C(O[Si](C)(c2ccccc2)c2ccccc2)CC1 | 0.5% | 1.4% | .
CCCOc1ccc(/C=c2\sc3nc(-c4ccco4)nn3c2=O)cc1OCC | -0.4% | 8.0% | .
CSc1ccc(CCNC(=O)CN2C(=O)COc3ccc(S(=O)(=O)N4CCCC4)cc32)cc1 | 2.6% | 3.9% | .
COc1ccc(C2c3cccn3CCN2S(=O)(=O)c2ccccc2[N+](=O)[O-])cc1OC (stereo not given) | 1.0% | 1.4% | .
CC(C)CNS(=O)(=O)c1cc(C(=O)OCC(=O)c2ccc3c(c2)OCCO3)c(Cl)cc1Cl | -1.6% | ? | .
CCn1nc(-c2ccccc2)nc2c(=O)n(C)c(=O)nc1-2 | 2.24µM* | 1.26µM* | 3.8%
Cc1nc2c(=O)n(C)c(=O)nc-2n(C)n1 | 1µM* | 0.501µM* | -1.2%
O=C(Oc1ccccc1)N1CCC2(CC1)CCN(c1ccncc1)CC2 | 1.6% | 8.7% | .
CCOc1ccc(OCC)c(Nc2ccc3cc(S(=O)(=O)N4CCCC4)ccc3n2)c1 | 0.1% | -16.1% | .
COc1cc(C2c3c(oc4ccc(F)cc4c3=O)C(=O)N2c2nc(C)c(C)s2)cc(OC)c1OC (stereo not given) | 2.2% | 23.0% | .
O=C(COC(=O)CCSc1ccccc1Cl)Nc1ccc(F)cc1F | 14.1µM* | 12.6µM* | -2.4%
N#Cc1nc(N2CCCC2)nc(N2CCCC2)n1 | 7.94µM* | 5.01µM* | 5.62µM*
COc1cc2c(cc1OC)n(CC(=O)c1cccc(Cl)c1)c(=O)n1nc(CCn3nc(C)cc3C)nc21 | 1.7% | -3.2% | .
O=c1c(-c2ccccc2)nc2cnc(N3CCOCC3)nc2n1Cc1cccs1 | 4.3% | -3.6% | .
COC(=O)Cn1c(=NC(=O)c2ccc(Cl)s2)sc2cc(C)ccc21 | 22.4µM* | 20µM* | 14.1µM*
O=C(CN1C(=O)c2ccccc2C1=O)Nc1ccc2c(c1)OCO2 | 1.1% | -15.4% | .
COc1cccc(CNS(=O)(=O)c2c(C(=O)N3CCC(C)CC3)c(C)n(C)c2C)c1 | 0.1% | -7.3% | .
Cc1cccc(N2CCN(C(=O)CCCn3ncn4c(cc5occc54)c3=O)CC2)c1C | -8.1% | ? | .
CCN(CC)c1nc(C#N)nc(N2CCOCC2)n1 | . | . | 1µM*
